Experimental data: PubChem BioAssay AID1159580 (chemical genetic matrix, 2015)
Where “and” joins values, the source holds several entries; their conditions need not be identical. Equal values may be shown once. The whole screen tested about 5,500 compounds, of which about 2,000 (36%) were called active. About 18% were inconclusive and are not listed. Some of the results follow. Values without a mark were called inactive. Rule as the data show it: active = normalized growth mostly below about 0.91 (no sharp cut-off); inconclusive = no clear call, values can overlap the other calls; inactive = mostly above about 0.92.

Test: chemical genetic growth profiling, strain panel (AID 1159580);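 also: tested at 20 µM; growth read once vehicle control cultures reached saturation at 30 °C; 1 = growth at the plate median or of vehicle wells; lower values mean less growth of the strain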
Settings: S. cerevisiae deletion strains, growth OD

COc1ccc2c(c1)OCC(Cc1ccc(OC)c(O)c1)C2=O (configuration not stated)
normalized growth (locus YAL013W, strain DEP1, stronger effect = lower value): 0.955 | normalized growth (locus YAL021C, strain ccr4, stronger effect = lower value): 0.993 | normalized growth (locus YAL026C, strain drs2, stronger effect = lower value): 0.965 | normalized growth (locus YAL030W, strain snc1, stronger effect = lower value): 0.953 | normalized growth (locus YBL061C, strain skt5, stronger effect = lower value): 0.961 | normalized growth (locus YBR009C, strain hhf1, stronger effect = lower value): 0.903 (active) | normalized growth (locus YBR021W, strain FUR4, stronger effect = lower value): 0.873 | normalized growth (locus YBR023C, strain chs3, stronger effect = lower value): 0.929 | normalized growth (locus YBR171W, strain sec66, stronger effect = lower value): 0.937 | normalized growth (locus YBR229C, strain ROT2, stronger effect = lower value): 0.98 | normalized growth (locus YBR231C, strain swc5, stronger effect = lower value): 0.968 | normalized growth (locus YBR279W, strain paf1, stronger effect = lower value): 0.979 | normalized growth (locus YCL011C, strain gbp2, stronger effect = lower value): 0.922 | normalized growth (locus YCL016C, strain dcc1, stronger effect = lower value): 0.939 | normalized growth (locus YCL029C, strain bik1, stronger effect = lower value): 0.952 | normalized growth (locus YCL061C, strain MRC1, stronger effect = lower value): 0.933 | normalized growth (locus YCL069W, strain vba3, stronger effect = lower value): 0.956 | normalized growth (locus YCR088W, strain abp1, stronger effect = lower value): 0.963 | normalized growth (locus YDL005C, strain med2, stronger effect = lower value): 0.959 | normalized growth (locus YDL035C, strain GPR1, stronger effect = lower value): 0.972 | normalized growth (locus YDL040C, strain nat1, stronger effect = lower value): 0.967 | normalized growth (locus YDL074C, strain BRE1, stronger effect = lower value): 0.937 | normalized growth (locus YDL101C, strain DUN1, stronger effect = lower value): 0.942 | normalized growth (locus YDL185W, strain tfp1, stronger effect = lower value): 0.961 | normalized growth (locus YDL192W, strain arf1, stronger effect = lower value): 0.958 | normalized growth (locus YDR001C, strain nth1, stronger effect = lower value): 0.959 | normalized growth (locus YDR069C, strain doa4, stronger effect = lower value): 1.01 | normalized growth (locus YDR101C, strain arx1, stronger effect = lower value): 0.972 | normalized growth (locus YDR137W, strain rgp1, stronger effect = lower value): 0.974 | normalized growth (locus YDR159W, strain sac3, stronger effect = lower value): 0.867 | normalized growth (locus YDR162C, strain NBP2, stronger effect = lower value): 0.982 | normalized growth (locus YDR195W, strain ref2): 1.23 [resistant] (active) | normalized growth (locus YDR297W, strain sur2, stronger effect = lower value): 0.963 | normalized growth (locus YDR318W, strain mcm21, stronger effect = lower value): 0.93 | normalized growth (locus YDR334W, strain swr1, stronger effect = lower value): 0.977 | normalized growth (locus YDR335W, strain msn5, stronger effect = lower value): 0.973 | normalized growth (locus YDR388W, stronger effect = lower value): 0.967 | normalized growth (locus YDR392W, strain spt3, stronger effect = lower value): 0.449 (active) | normalized growth (locus YDR502C, strain sam2, stronger effect = lower value): 0.909 (active) | normalized growth (locus YEL003W, strain gim4, stronger effect = lower value): 0.933 | normalized growth (locus YEL037C, strain rad23, stronger effect = lower value): 0.964 | normalized growth (locus YEL061C, strain CIN8 (second series), stronger effect = lower value): 0.968 | normalized growth (locus YEL061C, strain CIN8, stronger effect = lower value): 0.978 | normalized growth (locus YER015W, strain faa2, stronger effect = lower value): 0.961 | normalized growth (locus YER016W, strain bim1, stronger effect = lower value): 0.965 | normalized growth (locus YER110C, stronger effect = lower value): 0.931 | normalized growth (locus YER111C, strain swi4, stronger effect = lower value): 0.962 | normalized growth (locus YER155C, strain BEM2 (second series), stronger effect = lower value): 0.757 (active) | normalized growth (locus YER155C, strain BEM2, stronger effect = lower value): 0.963 | normalized growth (locus YER167W, strain BCK2, stronger effect = lower value): 0.981 | normalized growth (locus YFR010W, strain ubp6, stronger effect = lower value): 0.989 | normalized growth (locus YGL078C, strain dbp3, stronger effect = lower value): 0.92 (active) | normalized growth (locus YGL086W, strain mad1, stronger effect = lower value): 0.934 | normalized growth (locus YGL167C, strain pmr1, stronger effect = lower value): 0.939 | normalized growth (locus YGL173C, strain kem1, stronger effect = lower value): 0.924 | normalized growth (locus YGL227W, strain vid30, stronger effect = lower value): 0.964 | normalized growth (locus YGL240W, strain doc1, stronger effect = lower value): 0.821 (active) | normalized growth (locus YGL248W, strain PDE1, stronger effect = lower value): 0.9 | normalized growth (locus YGL253W, strain hxk2, stronger effect = lower value): 0.91 (active) | normalized growth (locus YGR078C, strain PAC10, stronger effect = lower value): 0.914 | normalized growth (locus YGR135W, strain pre9, stronger effect = lower value): 0.868 (active) | normalized growth (locus YGR252W, strain gcn5, stronger effect = lower value): 0.78 | normalized growth (locus YHR013C, strain ard1, stronger effect = lower value): 0.956 | normalized growth (locus YHR027C, strain rpn1, stronger effect = lower value): 0.944 | normalized growth (locus YHR030C, strain SLT2, stronger effect = lower value): 0.978 | normalized growth (locus YHR079C, strain IRE1 (second series), stronger effect = lower value): 0.964 | normalized growth (locus YHR079C, strain IRE1, stronger effect = lower value): 0.983 | normalized growth (locus YHR094C, strain hxt1, stronger effect = lower value): 0.969 | normalized growth (locus YHR129C, strain ARP1, stronger effect = lower value): 0.966 | normalized growth (locus YHR142W, strain chs7, stronger effect = lower value): 0.872 (active) | normalized growth (locus YHR200W, strain rpn10, stronger effect = lower value): 0.975 | normalized growth (locus YIL066C, strain RNR3, stronger effect = lower value): 0.975 | normalized growth (locus YIL073C, strain SPO22, stronger effect = lower value): 0.881 | normalized growth (locus YIL125W, strain kgd1, stronger effect = lower value): 0.969 | normalized growth (locus YIR030C, strain dcg1, stronger effect = lower value): 0.942 | normalized growth (locus YJL092W, strain hpr5, stronger effect = lower value): 0.968 | normalized growth (locus YJL095W, strain BCK1 (second series), stronger effect = lower value): 0.94 | normalized growth (locus YJL095W, strain BCK1, stronger effect = lower value): 0.903 and 1 | normalized growth (locus YJL115W, strain asf1, stronger effect = lower value): 0.969 | normalized growth (locus YJL129C, strain trk1, stronger effect = lower value): 0.886 | normalized growth (locus YJL134W, strain LCB3, stronger effect = lower value): 0.981 | normalized growth (locus YJL154C, strain vps35, stronger effect = lower value): 0.964 | normalized growth (locus YJL164C, strain tpk1, stronger effect = lower value): 0.933 | normalized growth (locus YJL166W, strain qcr8, stronger effect = lower value): 0.844 (active) | normalized growth (locus YJL168C, strain set2, stronger effect = lower value): 0.958 | normalized growth (locus YJL187C, strain SWE1 (second series), stronger effect = lower value): 0.926 | normalized growth (locus YJL187C, strain SWE1, stronger effect = lower value): 0.983
